Source: PubChem BioAssay
Compounds with a hit are over-represented: about 19% of the library has one in this group of screens.
HT1080 IDH1KD tx: kills HT-1080 cells with IDH1 knockdown; HT-1080 IDH1 knockdown viability, ATP luminescence, 48 h; Potency, µM (titrated, usually from 46.1 µM), for the others: top-dose activity, negative = toxicity, actives largely listed as cytotoxic; 360,000 compounds, 2% hits;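 further: 0% = DMSO wells and -100% = cell-free medium wells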
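Cytotoxicity counter-line: IDH1KD HT-1080, 48 h, CellTiter-Glo. Curves classed by r2, magnitude and activity.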
TDP1 cell CPT: growth inhibition of DT40 Tdp1-/-;hTDP1 cells with camptothecin (screen for TDP1 inhibitors); chicken DT40 Tdp1-/-;hTDP1 cells + 20 nM CPT, ATP luminescence, 48 h; AID 686979; Potency, µM (highest dose often 46.2 µM), for inactives: at the top dose activity change, negative = growth inhibition, most hits filed as inhibitors; 420,000 compounds, 12% hits; further: nearly all actives have a fitted effect of over 55% in size
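Cell growth measured by CellTiter-Glo luminescence after a minimum 48 h, 37 C compound exposure with 20 nM CPT in Tdp1-knockout DT40 cells stably expressing hTDP1, seeded 400/well; qHTS titration format.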
DT40 TDP1 no CPT: qHTS for Inhibitors of human tyrosyl-DNA phosphodiesterase 1 (TDP1): qHTS in cells in absence of CPT; DT40 Tdp1-/- hTDP1 cells, no CPT, ATP luminescence, 48 h; Potency, µM (series often up to 46.2 µM), inactives show top-dose activity change, negative = growth inhibition, hits mostly inhibitors; 420,000 compounds, 15% hits; further: nearly all actives have a fitted effect of over 55% in size
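Luminescent ATP content (CellTiter-Glo) served as the growth readout. Knockout chicken DT40 cells expressing human TDP1 were exposed to compounds without camptothecin for a minimum 48 hr at 37 °C.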
KB-3-1 cytotox: KB-3-1 parental cell cytotoxicity; AID 1347075; 400,000 compounds, 1.4% hits; Potency, µM (series often up to 46.1 µM), most hits filed as cytotoxic; KB-3-1 viability, CellTiter-Glo ATP luminescence, 72 h; further: nearly all actives have a fitted effect of over 60% in size
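Screening of KB-3-1 cells (DMEM, 10% FBS, phenol-red free) ran from lowest to highest compound concentration; after 72 h at 37 °C viability was read luminescently and curves fitted.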
KB-V1 cytotox: KB-V1 MDR subline cytotoxicity | Potency, µM (titrated, usually from 46.1 µM), actives largely listed as cytotoxic | KB-V1 MDR cells viability, CellTiter-Glo, 72 h | 400,000 compounds, 3.4% hits; further: nearly all actives have a fitted effect of over 60% in size
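Cells of the MDR subline KB-V1 are plated, dosed with compound at multiple concentrations, and incubated 72 h at 37 degrees C; CellTiter-Glo is then added and luminescence read after 10 min.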
HT1080NT lethal: kills 2HG-producing HT-1080-NT fibrosarcoma cells; HT-1080-NT fibrosarcoma viability, CellTiter-Glo ATP luminescence, 48 h; Potency, µM (highest dose often 46.1 µM), for inactives: at the highest dose activity, negative = less viability, hits mostly cytotoxic; 360,000 compounds, 1.6% hits;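 further: NT is the 2HG producing partner of a matched IDH1 knockdown line; 0% = DMSO-treated cells and -100% = media-only wells without cells; nearly all actives have a fitted effect of over 55% in size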
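Compounds were tested in concentration-response format on HT-1080-NT cells for 48 hours at 37 degrees C. Cell viability came from CellTiter-Glo luminescence; curves were classified by r2, response magnitude and activity.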
An asterisk follows results filed as active; [ ] = dose if it differs, or a comment. The call rests on the fitted dose curve; in most records, active means well fitted curve in the direction sought with a large enough effect; inconclusive means small, poorly fitted or top-dose-only effect, or another doubt; inactive means no such curve, though single readings can be large; an effect the other way counts as inactive or inconclusive. Unless noted, on the % scale 0 is the no-effect control and ±100 the full control effect; potency means the concentration at half of the fitted maximal effect.

Screening Cc1cc(C)c2nc(C(F)(F)F)nc(NCCCN3CCOCC3)c2c1 returned HT1080 IDH1KD tx 16µM*, TDP1 cell CPT inconclusive, DT40 TDP1 no CPT inconclusive, KB-3-1 cytotox inconclusive, KB-V1 cytotox 3.7µM* and HT1080NT lethal 18µM*.
Screening C(=NN1CCCCCC1)c1cccc2ccccc12 returned HT1080 IDH1KD tx 13%, TDP1 cell CPT -2%, DT40 TDP1 no CPT inconclusive, KB-3-1 cytotox inactive, KB-V1 cytotox inactive and HT1080NT lethal 13%.
Screening CC(=O)Oc1ccccc1C(=O)Nc1ccccc1C(=O)N1CCCCC1 returned HT1080 IDH1KD tx -4%, TDP1 cell CPT -9%, DT40 TDP1 no CPT -8%, KB-3-1 cytotox inactive, KB-V1 cytotox inactive and HT1080NT lethal -4%.
Cc1c(C(=O)NCc2ccc(Cl)c(Cl)c2)sc(=O)n1Cc1ccc(S(C)(=O)=O)cc1 was read as HT1080 IDH1KD tx -25%, TDP1 cell CPT inconclusive, DT40 TDP1 no CPT 18µM*, KB-3-1 cytotox inconclusive, KB-V1 cytotox inconclusive and HT1080NT lethal -26%.
O=C(Nc1cccs1)Nc1ccc(Br)cc1F was read as HT1080 IDH1KD tx inconclusive, TDP1 cell CPT inconclusive, DT40 TDP1 no CPT 21µM*, KB-3-1 cytotox inactive, KB-V1 cytotox inactive and HT1080NT lethal inconclusive.
Screening COc1ccc(-c2ccc(=O)n(Cc3c(F)cccc3Cl)n2)cc1 returned HT1080 IDH1KD tx -27%, TDP1 cell CPT 15µM*, DT40 TDP1 no CPT 7.3µM*, KB-3-1 cytotox inactive, KB-V1 cytotox inactive and HT1080NT lethal -23%.
`COc1cc(OC)c2c(C)c(CC(=O)N3CCCCC3)c(=O)oc2c1` gave TDP1 cell CPT 8%, DT40 TDP1 no CPT -22%, KB-3-1 cytotox inactive and KB-V1 cytotox inactive.
CC1C/C(=N\NC(N)=S)c2cc(Cl)ccc2S1 (configuration not stated) was read as HT1080 IDH1KD tx -17%, TDP1 cell CPT -2%, DT40 TDP1 no CPT inconclusive, KB-3-1 cytotox inactive, KB-V1 cytotox inactive and HT1080NT lethal inconclusive.
OCC1(Cc2ccccc2)CCCN(Cc2c[nH]c3ccccc23)C1 (configuration not stated) was read as HT1080 IDH1KD tx -4%, TDP1 cell CPT 12µM*, DT40 TDP1 no CPT 18µM*, KB-3-1 cytotox inactive, KB-V1 cytotox inactive and HT1080NT lethal -17%.
`COc1ccc(NC(=O)CSC2CCCCC2)cc1` gave HT1080 IDH1KD tx -5%, TDP1 cell CPT -20%, DT40 TDP1 no CPT -20%, KB-3-1 cytotox inactive, KB-V1 cytotox inactive and HT1080NT lethal 7%.
For COc1cccc(NC(=O)Nc2ccc(C(C)(C)C)cc2)c1 the results were HT1080 IDH1KD tx inconclusive, TDP1 cell CPT inconclusive, DT40 TDP1 no CPT 23µM*, KB-3-1 cytotox inconclusive, KB-V1 cytotox inactive and HT1080NT lethal 16µM*.
For COC(=O)c1cc(-c2ccc(S(=O)(=O)N3CCCCC3)cc2)c(C(F)(F)F)s1 the results were HT1080 IDH1KD tx -8%, TDP1 cell CPT inconclusive, DT40 TDP1 no CPT 23µM*, KB-3-1 cytotox inactive, KB-V1 cytotox inactive and HT1080NT lethal -14%.
[O-]/[N+](=C\c1ccccc1)c1ccccc1 was read as HT1080 IDH1KD tx 11%, TDP1 cell CPT inconclusive, DT40 TDP1 no CPT inconclusive, KB-3-1 cytotox inactive, KB-V1 cytotox inactive and HT1080NT lethal 6%.
Screening CC(C)n1cc(/C=N/Nc2ccc(C(=O)O)cc2)c2ccccc21 returned HT1080 IDH1KD tx -17%, TDP1 cell CPT 0%, DT40 TDP1 no CPT 2%, KB-3-1 cytotox inactive, KB-V1 cytotox inactive and HT1080NT lethal -10%.
Screening COc1ccc2ccccc2c1CN1CCOc2ccc(CN3CCN(CCO)CC3)cc2C1 returned TDP1 cell CPT 10%[9.04 µM] and DT40 TDP1 no CPT inconclusive.
`Cc1cc(C)cc(NC(=O)C2CCCN(S(=O)(=O)c3cccc4nsnc34)C2)c1` (configuration not stated) gave TDP1 cell CPT 18µM*, DT40 TDP1 no CPT 16µM*, KB-3-1 cytotox inactive and KB-V1 cytotox inactive.
For CC1CC(C)CN(CCCNC(=O)c2csc3c2CCCC3)C1 (configuration not stated) the results were HT1080 IDH1KD tx -8%, TDP1 cell CPT inconclusive, DT40 TDP1 no CPT inconclusive, KB-3-1 cytotox inactive, KB-V1 cytotox 16µM* and HT1080NT lethal -11%.
`Cc1ccc(-c2nnc(N3CCN(C(=O)CN4C(=O)c5ccccc5C4=O)CC3)c3ccccc23)cc1` gave HT1080 IDH1KD tx 7%, TDP1 cell CPT inconclusive, DT40 TDP1 no CPT inconclusive, KB-3-1 cytotox inactive, KB-V1 cytotox inactive and HT1080NT lethal 12%.
For COc1ccccc1C(=O)NCC(=O)N(C)Cc1nc2ccccc2c(=O)[nH]1 the results were HT1080 IDH1KD tx 3%, TDP1 cell CPT -17%, DT40 TDP1 no CPT -1%, KB-3-1 cytotox inactive, KB-V1 cytotox inactive and HT1080NT lethal 5%.
For CC(C)NC(=O)CN1C(=O)COc2ccc(S(=O)(=O)N3CCCCCC3)cc21 the results were TDP1 cell CPT -1%, DT40 TDP1 no CPT 1%, KB-3-1 cytotox inactive and KB-V1 cytotox inactive.
For CCc1ccccc1NC(=O)Cn1nnc(-c2nc(-c3ccc(C)cc3)no2)c1N the results were TDP1 cell CPT -22% and DT40 TDP1 no CPT -1%.
Screening CC(C)NC(=O)C1CCCN(c2ncnc3onc(-c4ccc(F)cc4)c23)C1 (configuration not stated) returned TDP1 cell CPT -5%, DT40 TDP1 no CPT -20%, KB-3-1 cytotox inactive and KB-V1 cytotox inactive.
Screening COc1ccc(-c2c(C#Cc3ccsc3)c3cc(-c4ccc5cc[nH]c5c4)ccc3n2C)cc1 returned HT1080 IDH1KD tx -2%, TDP1 cell CPT inconclusive, DT40 TDP1 no CPT 21µM*, KB-3-1 cytotox inactive, KB-V1 cytotox inconclusive and HT1080NT lethal 1%.
Screening C=CCn1c(-c2ccc(C)cc2)nc2ccccc21 returned HT1080 IDH1KD tx inconclusive, TDP1 cell CPT 15µM*, DT40 TDP1 no CPT 21µM*, KB-3-1 cytotox inactive, KB-V1 cytotox inactive and HT1080NT lethal -8%[9.24 µM].
